Screening data (PubChem)
This is a sample that favours compounds with a hit; in the whole collection about 2.2% have one here.
FUS suppressor: qHTS for Suppressors of FUS Proteinopathy: Primary screen using FUS-linked yeast assay. Potency, µM (highest dose often 76.6 µM), usual class: activators. S. cerevisiae FUS-expressing, growth rescue, OD600, 24 h. hit rate 0.24% among 390,000; note: nearly all actives have a fitted effect of over 55% in size
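Read-out: OD at 600 nm after 24hr at 30C, reporting rescue of FUS-induced yeast toxicity. Cells at OD 0.005 in galactose (2%) minimal medium; compounds tested in a dilution series; CP55940 titration from 92uM final as control.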
Abeta yeast res: qHTS for compounds that reverse cellular toxicity of Amyloid beta (A-beta) peptide in yeast: Primary Screen | AID 1347071, 2019 | yeast expressing A-beta42, growth rescue, OD600, 48 h; response scale: 0% DMSO, 100% iron-clioquinol control | Potency, µM (series often up to 46.1 µM), usual class: activators | hit rate 0.063% among 410,000; note: nearly all actives have a fitted effect of over 55% in size
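Growth rescue measured by 600 nm absorbance after 48 h yeast culture at 30 C with compound. Values normalized between DMSO and an equimolar ferric chloride plus clioquinol control.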
aSyn rescue: qHTS of alpha-syn Inhibitors. Yeast expressing alpha-synuclein, growth rescue, BacTiter-Glo, 24 h. Potency, µM (series often up to 46.1 µM), most hits filed as activators. hit rate 0.14% among 370,000; note: nearly all actives have a fitted effect of over 65% in size
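Rescue of yeast growth: cells expressing toxic alpha-synuclein, induced in galactose at OD600 0.02, incubated with compound 24 h at 30 C. ATP luminescence quantified growth; inhibitors of toxicity appear as activators.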
TDP43 rescue: qHTS of TDP-43 Inhibitors; TDP-43 expressing yeast growth rescue, BacTiter-Glo, 24 h; Potency, µM (top dose mostly 46.1 µM), hits mostly activators; hit rate 1.8% among 410,000; AID 652104, 2013; note: nearly all actives have a fitted effect of over 50% in size
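Yeast cells expressing TDP-43 under galactose induction are exposed to compounds for 24 hr at 30 deg C. BacTiter-Glo luminescence measures growth, so protective compounds score as activators.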
Mito fusion yeast: qHTS Assay for Small Molecule Inhibitors of Mitochondrial Division or Activators of Mitochondrial Fusion; S. cerevisiae fusion-defective mutant growth rescue, CellTiterGlo 48 h; Potency, µM (highest dose often 46.1 µM), usual class: activators; hit rate 0.23% among 320,000; AID 485298, 2010; note: nearly all actives have a fitted effect of over 45% in size
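Temperature-sensitive fusion-defective S. cerevisiae (e.g. fzo1-1, mgm1-5) were grown with compound in YPEG medium (3% ethanol, 3% glycerol) for 48 hours at 37C. Growth rescue was measured as viability by CellTiterGlo luminescence after 10 minutes at ambient.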
Hits are given with their value; - = inactive; ? = inconclusive; . = no result given; ! = repeats disagree; [ ] = dose if it differs, or a comment. Calls come from the whole dose curve; as a rule, active = well fitted curve in the direction sought with a large enough effect; inconclusive = small, poorly fitted or top-dose-only effect, or another doubt; inactive = no such curve, though single readings can be large; an effect the other way counts as inactive or inconclusive.

SMILES | FUS suppressor | Abeta yeast res | aSyn rescue | TDP43 rescue | Mito fusion yeast
CC1Cc2ccccc2N1C(=S)Nc1ccc(S(N)(=O)=O)cc1 (stereo unspecified) | . | - | - | ? | -
NC(=S)NN=Cc1nccc2c(C(F)(F)C(F)(F)C(F)(F)F)cccc12 | - | - | 7.1µM | ? | .
CCc1ccc(CNc2ncc(-c3cccc(OC)c3)n2C)cc1 | - | - | . | - | .
COc1ccc(S(=O)(=O)NCc2ccccc2)cc1Br | . | . | . | . | -
C=CCn1c(SC(C)C#N)nc2ccccc2c1=O (stereo unspecified) | . | . | - | . | .
O=C(COc1ccccc1)Nc1nc(-c2ccncc2)cs1 | - | - | - | - | -
O=C(CCl)N(Cc1ccccc1)c1ccccc1 | - | - | - | 20µM | -
CC(=O)N1CC2(CC(c3ccccc3C(F)(F)F)=NO2)CN1c1ccc(Cl)cc1 (stereo unspecified) | ? | - | 13µM | - | .
CCC1CCCCN1C(=S)NC(=O)c1cc(Br)ccc1Cl (stereo unspecified) | - | 11µM | ? | 28µM | -
c1cncc(-c2ccc3[nH]ccc3c2)c1 | - | - | - | - | -
COc1ccc(-n2cc(-c3ccccc3)[nH]c2=S)c(OC)c1 | - | - | - | - | -
Cc1ccc(C2C=C(c3ccc(Cl)cc3)Nc3nc(NC(=O)c4ccco4)nn32)cc1 (stereo unspecified) | - | - | . | - | .
CCOC(=O)CNC(=O)C1CCCc2c1[nH]c1ccc(Cl)cc21 (stereo unspecified) | - | ? | - | 12.6µM | ?
COc1ccc(C(=O)Sc2ccc(C)cc2)cc1OC | - | - | - | 11.2µM | -
CCOC(=O)[C@]12CCCC3=C1N(CCC3)C(=O)[C@@H](CC(=O)NCc1ccc(OC)c(OC)c1)C2 | - | . | . | . | .
COC(=O)c1cc(-c2ccccc2OC)c(=O)n2c1CCC2 | - | . | . | . | .
CCOC(=O)c1cccc(NS(=O)(=O)c2cc(-c3cnc(C4CC4)o3)ccc2C)c1 | - | - | . | 20µM | .
Clc1ccc(-c2noc3ncnc(NC4CCCCC4)c23)cc1 | - | - | . | 35.5µM | .
O=C(Cn1c(=O)n2nc(-c3cccc(F)c3)nc2c2ccccc21)N1CCN(c2ccccc2F)CC1 | - | - | . | - | .
Cc1ccc(-c2nnn(CC(=O)N(CC3CCCO3)C(C(=O)NC3CCCC3)c3ccc(F)cc3)n2)o1 (stereo unspecified) | - | - | - | - | -
Cc1ccc(CSc2cn(CC(=O)N3CCCC3)c3ccccc23)cc1 | ? | - | . | 22.4µM | .
Cn1nnnc1SCCCNCc1cc(Cl)ccc1OCc1ccc(F)cc1 | - | - | . | - | .
COc1ccccc1-c1sc2cc3c(cc2c1C#CCO)OCO3 | ? | - | - | 22µM | ?
Fc1cccc2sc(N3CCCCC3)nc12 | - | - | - | - | -
CCC(O)c1cc2c(cc1NC(=O)c1cccs1)OCCO2 (stereo unspecified) | - | -[9.22 µM] | - | - | -
SMILES | FUS suppressor | Abeta yeast res | aSyn rescue | TDP43 rescue | Mito fusion yeast
CN1C(=O)Cc2cc(S(=O)(=O)NCc3ccc(Cl)cc3)ccc21 | - | - | . | ? | .
Cc1c(C)n(CCC#N)c2ccc(Cl)cc12 | . | - | - | 13µM | -
CCn1c(SCC(=O)Nc2nnc(C)s2)nnc1-c1ccco1 | - | - | - | - | -
Cc1ccc(C(=O)C=Cc2ccc3c(c2)OCO3)c(C)c1 | - | - | - | ? | .
O=C(COc1ccccc1)N1CCN(c2nnc(-c3ccccc3)c3ccccc23)CC1 | - | - | - | ? | -
COc1ccc(C(=O)NC(c2ccccc2Cl)c2cc(Cl)c3cccnc3c2O)cc1 (stereo unspecified) | - | - | 16µM | ? | .
CC[C@]12c3[nH]c4ccc(OC)cc4c3CCN1C(=O)C(CC(=O)NC/C=C(\C)CCC=C(C)C)C[C@@H]2C(=O)N1CCN(C(=O)C2CC2)CC1 (stereo partly specified) | ? | - | - | - | .
O=C(O)c1ccc(S(=O)(=O)NCc2ccc3c(c2)OCO3)cc1 | - | - | - | - | -
O=C(Nc1ccc(S(=O)(=O)N2CCOCC2)cc1)C1CCN(S(=O)(=O)c2ccc(F)cc2)CC1 | ? | - | - | 14µM | -
Cc1cccc(N2CCN(C(=O)c3cc4ccc5cccnc5c4[nH]3)CC2C)c1 (stereo unspecified) | ? | - | . | 8.91µM | .
C[C@@H](NCCCc1cccc(C(F)(F)F)c1)c1cccc2ccccc12 | . | . | - | . | .
N#CCSc1nnc(COc2cccc3ccccc23)n1-c1ccccc1 | - | - | - | 20µM | -
COc1cccc(-n2cc(C(=O)NCCc3ccc(C)cc3)c3ccccc3c2=O)c1 | - | - | . | - | .
COc1ccc(-c2nc3ccccc3n3c(-c4ccc(OC)cc4)c4c(=O)n(C)c(=O)n(C)c4c23)cc1 | - | - | . | ? | .
Cc1ccc(Nc2ccc(C(=O)O)cc2[N+](=O)[O-])cc1 | - | - | - | 2.8µM | ?
Cc1cc(NC(=O)Cn2nc(C)n3cccc3c2=O)ccc1Br | - | - | . | - | .
CC(=O)NC(c1ccccc1)c1nc(-c2ccc(C)c(C)c2)cs1 (stereo unspecified) | - | - | - | 20µM | .
Fc1ccc2cnc(-c3ccccc3)c(-c3cccc(C(F)(F)F)c3)c2c1 | - | - | - | - | -
CCc1cccc(-n2nnc(-c3nsc(NC(=O)c4cccs4)n3)c2C)c1 | - | - | . | - | .
Cn1ncc2c(Nc3cc(C(F)(F)F)ccc3Cl)ncnc21 | - | - | . | 14.1µM | .
CCN1C(C(=O)c2ccccc2)=C(OC(=O)C(C)C)c2ccccc2S1(=O)=O | - | - | . | 17.8µM | .
Cc1cc(C)cc(NC(=O)CSc2c(C(C)C)cnc3c2c(=O)n(C)c(=O)n3C)c1 | - | - | . | ? | .
Cc1ccc(S(=O)(=O)N2CCC(c3nc(-c4cccs4)nc4ccccc34)CC2)cc1 | . | . | - | . | .
Cc1nn(-c2ccccn2)c2c1-c1nc(N)ncc1CC2 | - | - | - | - | -
C(=NN=C1c2ccccc2-c2ccccc21)c1c[nH]c2ccccc12 | . | - | - | 13µM | .
SMILES | FUS suppressor | Abeta yeast res | aSyn rescue | TDP43 rescue | Mito fusion yeast
COc1ccc(-c2cc(-c3ccccc3O)[nH]n2)cc1OC | - | - | - | 13µM | -
O=C(Nc1nnc(-c2ccc3c(c2)CCCC3)o1)c1c(F)cccc1F | - | - | - | - | -
Cc1ccc2nc(-c3ccc(C#N)cc3)c(Cc3cccc(Cl)c3)n2c1 | - | - | ? | 35.5µM | .
S=c1[nH]nc(-c2cc(-c3ccccn3)nc3ccccc23)o1 | - | - | - | 3.2µM | -
S=C(NCc1ccccc1)N1CCc2ccccc2C1 | - | - | - | 11µM | -
Fc1cc(F)cc(-c2c(-c3ccccc3)ncc3ccc(F)cc23)c1 | - | - | - | 35µM | -
C/C(=N\NC(=S)NC(C)C)c1ccccc1 | - | 11µM | - | - | -
